# TDP1 cell noCPT – qHTS for Inhibitors of human tyrosyl-DNA phosphodiesterase 1 (TDP1): qHTS in cells in absence of CPT. 420,000 tested, 15% active. Potency, µM (doses to about 46.2 µM), inactives show at the top dose activity change, negative = growth inhibition, usual class: inhibitors. DT40 Tdp1-/- hTDP1 cells, no CPT, ATP luminescence, 48 h; further: potency means the concentration at half of the fitted maximal effect; nearly all actives have a fitted effect of over 55% in size
#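 A cellular qHTS used chicken DT40 cells lacking endogenous Tdp1 but carrying stably transfected human TDP1. Compounds were applied without camptothecin, and cell growth kinetics were judged by ATP-dependent luminescence after ≥48 hr.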
# CtBP-E1A blk – CtBP/E1A binding inhibition; AlphaScreen GST-E1A/His-CtBP binding, 1536-well; stronger effect = lower value; activity change, % (concentration not given with the values); 340,000 tested, 0.49% active; in the data active means activity change below about -65%; inconclusive means mostly about -30% to -63%
#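 Steps: dispense buffer (Tris pH 8.0, NaCl 300 mM, TCEP 1 mM, BSA, Tween 20); add 5X protein mix (GST-E1A, His-CtBP, 125 nM each); pin 23 nL compound; 2 h at 37 °C, dark; add 5X beads (50 ug/mL); 1 h; read.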
# Six1-Eya2 inh – inhibitors of human Six1/Eya2 interaction; AlphaScreen GST-Six1/His-Eya2 binding, biochemical; stronger effect = lower value; 360,000 tested, 0.56% active; Q15475+O00167; activity change, % (no concentration beside the values); in the data active means activity change below about -65%; inconclusive means mostly about -30% to -63%
# Target sequence (O00167 whole entry, looked up): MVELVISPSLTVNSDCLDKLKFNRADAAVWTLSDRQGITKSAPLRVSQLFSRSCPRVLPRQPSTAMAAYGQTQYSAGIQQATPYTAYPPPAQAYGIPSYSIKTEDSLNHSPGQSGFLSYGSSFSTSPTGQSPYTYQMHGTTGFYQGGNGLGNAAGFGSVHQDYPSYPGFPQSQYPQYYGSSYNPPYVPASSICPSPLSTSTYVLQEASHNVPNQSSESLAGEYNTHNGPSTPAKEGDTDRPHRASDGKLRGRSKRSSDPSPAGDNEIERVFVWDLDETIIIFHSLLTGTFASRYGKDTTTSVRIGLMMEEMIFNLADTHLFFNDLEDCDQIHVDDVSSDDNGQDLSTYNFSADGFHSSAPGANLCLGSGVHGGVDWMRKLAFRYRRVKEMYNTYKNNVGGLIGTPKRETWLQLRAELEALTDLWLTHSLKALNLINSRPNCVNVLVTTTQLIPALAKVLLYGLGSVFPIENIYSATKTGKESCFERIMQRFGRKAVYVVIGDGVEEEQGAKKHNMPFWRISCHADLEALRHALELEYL
# Target sequence (Q15475 whole entry, looked up): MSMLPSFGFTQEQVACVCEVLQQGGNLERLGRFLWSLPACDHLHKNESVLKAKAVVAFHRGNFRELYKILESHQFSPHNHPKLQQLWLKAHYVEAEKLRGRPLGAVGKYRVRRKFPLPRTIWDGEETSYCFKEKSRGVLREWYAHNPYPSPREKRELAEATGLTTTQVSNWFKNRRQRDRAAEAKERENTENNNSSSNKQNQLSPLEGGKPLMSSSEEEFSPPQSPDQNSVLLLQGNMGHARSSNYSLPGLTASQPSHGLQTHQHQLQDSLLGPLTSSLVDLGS
#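 AlphaScreen with GST-Six1 and His-Eya2 (5X mix: 250 nM and 500 nM), glutathione donor and nickel acceptor beads; buffer 50 mM Tris pH 8.0, 300 mM NaCl, 1 mM TCEP; 1 h at 37 C in the dark.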
# DT40 TDP1 CPT – DT40-hTDP1 cell growth loss with CPT; 420,000 tested, 12% active; Potency, µM (titrated, usually from 46.2 µM), without a hit: top-dose activity change, negative = growth inhibition, hits mostly inhibitors; AID 686979; chicken DT40 Tdp1-/-;hTDP1 cells + 20 nM CPT, ATP luminescence, 48 h; further: potency means the concentration at half of the fitted maximal effect; nearly all actives have a fitted effect of over 55% in size
#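 Chicken DT40 Tdp1-/- cells complemented with human TDP1, 400 cells/well, exposed to compounds plus 20 nM camptothecin for at least 48 h at 37 C; viability read as ATP content by CellTiter-Glo luminescence.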
# TDP1 block – inhibitors of human tyrosyl-DNA phosphodiesterase TDP1. Q9NUW8. recombinant TDP1, AlphaScreen DNA substrate cleavage. Potency, µM (titrated, usually from 130 µM), for the others: at the top dose activity change, negative = inhibition, hits mostly inhibitors. 350,000 tested, 0.28% active. AID 485290; further: potency means the concentration at half of the fitted maximal effect; nearly all actives have a fitted effect of over 40% in size
#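 Recombinant human Tdp1 (E. coli-expressed, 1 nM final) preincubated with compounds 15 min at room temperature, then 5'-biotin/3'-phosphotyrosine-FITC DNA substrate (15 nM final) added for 5 min. AlphaScreen beads (10 ug/ml final) added 10 min; cleavage lowers signal.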
# IL1B secr inh – inflammasome signaling inhibition, IL-1 beta readout | 360,000 tested, 4.7% active | activity change, % at 57.5 µM | THP-1 LPS/ATP IL-1B secretion, AlphaLISA, 16 h; stronger effect = lower value; in the data active means activity change below about -50%; inconclusive means mostly about -30% to -49%
#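 Secreted IL-1B measured by AlphaLISA bead assay after 16 h compound exposure of THP-1 cells; compounds (final up to 57.5 uM) added 1 h before LPS (250 ng/mL) and ATP (1.25 mM) stimulation; lower signal means less secretion.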
# Numbers without * were called inactive; ? = inconclusive; / = no result given; [ ] = dose if it differs, or a comment. In the library only some 18% were active in any assay of this set; here they are far more common. Unless noted, the call rests on the fitted dose curve; in most records, active means well fitted curve in the direction sought with a large enough effect; inconclusive means small, poorly fitted or top-dose-only effect, or another doubt; inactive means no such curve, though single readings can be large; an effect the other way counts as inactive or inconclusive. On the % scale 0 is the no-effect control and ±100 the full control effect.
SMILES,TDP1 cell noCPT,CtBP-E1A blk,Six1-Eya2 inh,DT40 TDP1 CPT,TDP1 block,IL1B secr inh
COc1ccc(-n2c(=O)c3ccc(C(=O)NCc4ccc(C)cc4)cc3n(CC(=O)Nc3ccc(C)cc3)c2=O)cc1,21µM*,/,/,?,0%,/
COc1nn(-c2ccccc2)c(=O)c(Cl)c1Cl,4.6µM*,-5,33,5.2µM*,/,-96*
COCCCNC(=O)CC1C[C@H](C(=O)N2CCOCC2)[C@@]2(CCC3CCCC3)c3[nH]c4ccc(OC)cc4c3CCN2C1=O (some centres not stated),-21%,5,-2,?,-1%[56.1 µM],-2
Cc1c(NC(=O)N2CCCCCC2)c(=O)n(-c2ccccc2)n1C,-12%,-1,-9,-9%,3%,-21
Cc1ccc(SCC(=O)Nc2cccc(C)c2)cc1,-1%,0,15,-10%,-7%,14
O=C(CSc1nc2c([nH]c3ccccc32)c(=O)n1-c1ccccc1F)Nc1cccc(C(F)(F)F)c1,16µM*,/,/,21µM*,-1%,/
COc1ccccc1NS(=O)(=O)c1cc(N/C(=N/S(=O)(=O)c2ccccc2)c2ccc(F)cc2)ccc1Cl,21µM*,-10,-1,/,/,?
CCOC(=O)c1sc2nc(NC(=O)COc3ccccc3)sc2c1C,18µM*,-10,-3,?,-1%,-2
CC(C)OCCCNc1ncnc2sc3c(c12)CCCC3,23µM*,/,/,21µM*,-1%,/
COc1ccc(CN(C)C(=O)COC(=O)c2ccc3c(c2)OCO3)cc1OC,-7%,-2,9,-13%,-2%,-19
O=C1/C(=C/c2ccco2)N=C(N2CCCCC2)N1c1ccccc1,18µM*,19,10,21µM*,3%,-8
CCCCC(CC)C(=O)Nc1ncc([N+](=O)[O-])s1 (configuration not stated),?,5,12,?,-3%,-79*
COc1cccc2c(=O)c3ccccc3oc12,-17%,-15,-25,6%,-4%,-27
Cc1ccccc1-c1nc(S(=O)(=O)c2ccccc2)c(N2CCCC2)o1,?,/,6,?,1%,1
COc1ccc(CNC(=O)COC(=O)c2ccc(S(=O)(=O)N3CCCCC3)cc2)cc1,-21%,3,0,2%,-4%,6
C/C(CC(=O)Nc1ccc(OCc2ccccc2)cc1)=N\NC(=O)C(=O)Nc1cccc(C)c1,9.2µM*,-15,4,?,5%,?
CNC(=O)c1c(NC(=O)C2=COCCO2)sc(C)c1C,-8%,1,-1,2%,/,-13
CCOC(=O)[C@H]1[C@H]2COc3cc(OC)ccc3[C@@H]2N2C(=O)N(c3cccc(Cl)c3)C(=O)[C@@]12C,29µM*,-2,-8,?,/,-2
CC(C)/C=C/C(=O)N1CCC(N2CCC(C(=O)N3CCOCC3)CC2)CC1,-2%,-18,7,-3%,0%,-12
Cc1sc(NC(=O)C2C3CCC(C3)C2C(=O)O)c(C(N)=O)c1-c1ccc(C(C)(C)C)cc1 (configuration not stated),12µM*,1,3,?,4%,-2
COc1ccc(C2(CNC(=O)C(=O)Nc3ccccc3C)CCCC2)cc1OC,18µM*,/,/,23µM*,2%,/
COc1cc2c(cc1OC)C1CCc3cc4c(cc3C1N=C2)OCO4 (configuration not stated),13µM*,-2,-14,16µM*,/,-20
CCc1ccccc1NC(=O)CC(c1ccc(F)cc1)N1Cc2ccccc2C1=O (configuration not stated),23µM*,/,/,23µM*,6%,/
O=C(COC(=O)CNC(=O)c1ccccc1)Nc1ccc2c(c1)OCO2,-1%,0,2,13%,6%,-8
CC(C)Cn1c(=O)c(C(=O)N/N=C/c2cccc(F)c2)c(O)c2ccccc21,0.33µM*,6,4,2.9µM*,3%,21
SMILES,TDP1 cell noCPT,CtBP-E1A blk,Six1-Eya2 inh,DT40 TDP1 CPT,TDP1 block,IL1B secr inh
COc1cccc(NC(=O)NC(C)C2CC3CCC2C3)c1 (configuration not stated),-5%,0,2,12%,1%,3
CC1CCC(NC(=O)COc2ccc(C(=O)c3ccccc3)cc2)CC1 (configuration not stated),10µM*,-21,10,?,1%,-65*
CN(CCOc1ccc(Cl)cc1)c1ccc(S(=O)(=O)N2CCCCC2)cn1,23µM*,6,2,18µM*,-2%,0
COc1ccccc1NS(=O)(=O)c1ccc(C(=O)NCC(c2ccc(F)cc2)N2CCOCC2)cc1 (configuration not stated),-43%,/,3,?,-1%,17
Cn1c(=O)[nH]c(N)c(Br)c1=O,?,4,1,-30%,/,0
CCOc1cccc(-c2nc3ccccc3c(=O)o2)c1,?,/,/,?,-9%[12.3 µM],/
CC(=O)OC1CCC2(C)C(=CCC3C2CCC2(C)C3CC3ON=C(C)C32)C1 (configuration not stated),?,-1,1,?,/,27
Cc1nc(CCNC(=O)c2ccccc2)cs1,?,6,9,0%,-2%,-4
CCc1ccc2[nH]c(=O)c(CN(CCN(C)C)C(=O)Nc3ccccc3OC)cc2c1,?,-8,2,?,4%,?
Cc1nc(CNS(=O)(=O)c2ccc3c(c2)CCCC3)cs1,?,1,1,16µM*,3%,17
C[C@H]1CCC(=O)N([C@H](COc2ccccc2)Cc2ccccc2)CC1,16µM*,7,7,18µM*,/,-4
COc1cc(OC)c(OC)cc1/C=C/c1cc[n+](C)c2ccccc12,2µM*,/,/,4µM*,/,/
O=C(O)CCSc1nc2ccccc2n1CCOc1ccccc1,1%,8,2,-17%,2%,18
CCN(CC)S(=O)(=O)c1cccc(NC(=O)c2cc(-c3cccs3)nn2-c2ccccc2)c1,15µM*,3,?,21µM*,6%,7
Cc1ccn2c(Nc3ccc4c(c3)OCCO4)c(-c3ccc(Cl)s3)nc2c1,-26%,/,/,?,10%,/
COc1ccc(C2/C=C\CN(C(=O)Nc3ccccc3-c3ccccc3)CC(=O)N2Cc2ccc(F)cc2)cc1 (configuration not stated),?,-11,-9,23µM*,11%,-22
COCCn1c(COc2ccc(OC)cc2)nc2ccccc21,?,1,1,?,12%,-11
COC(=O)C1CCN(C(=O)Nc2ccccc2)CC1,-7%,7,20,8%,-3%,-105*

# High-throughput results: PubChem, National Center for Advancing Translational Sciences (NCATS)
